The results in this text go back to PubChem BioAssay (EPA / NIEHS).

Read-out in test [1]: Interleukin-1 alpha (IL1a), IL1A (gene 3552)
Nature of the test: BSK_KF3CT_IL1a: BioMAP Diversity Plus: KF3CT Assay for Interleukin-1 alpha (IL1a) Biomarker Activity (AID 2283070). Particulars: primary human keratinocytes with fibroblasts; actives raise or lower the signal. The method in brief:
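Readout is IL-1a level by ELISA, compared bidirectionally with DMSO as baseline. Cells: human keratinocytes co-cultured with foreskin fibroblasts, harvested 24 h post-dose.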

Read-out in test [2]: TIMP metallopeptidase inhibitor 2 (TIMP2), TIMP2 (gene 7077)
Nature of the test: BSK_KF3CT_TIMP2: BioMAP Diversity Plus: KF3CT Assay for TIMP metallopeptidase inhibitor 2 (TIMP2) Biomarker Activity (AID 2283071). Particulars: primary human keratinocytes with fibroblasts; actives raise or lower the signal. The method in brief:
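ELISA readout of TIMP-2 in keratinocyte plus foreskin fibroblast co-cultures (human skin primary cells), 24 h post-dose. Gain or loss of signal fitted relative to DMSO.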

Read-out in test [3]: Transforming growth factor beta 1 (TGFb1), TGFB1 (gene 7040)
Briefly: BSK_KF3CT_TGFb1: BioMAP Diversity Plus: KF3CT Assay for Transforming growth factor beta 1 (TGFb1) Biomarker Activity (AID 2283072). The note with it: primary human keratinocytes with fibroblasts; actives raise or lower the signal. In a few lines:
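Read-out: ELISA for TGF-b1 in keratinocyte/foreskin fibroblast human skin co-culture, 24 h after dosing; bidirectional curve fit vs DMSO baseline; gain or loss of signal scored.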

Read-out in test [4]: C-C motif chemokine 2 (Homo sapiens) (UniProt P13500)
Briefly: BSK_KF3CT_MCP1: BioMAP Diversity Plus: KF3CT Assay for Monocyte Chemoattractant Protein 1 (MCP1/CCL2) Biomarker Activity (AID 2283073). The note with it: primary human keratinocytes with fibroblasts; actives raise or lower the signal. The method in brief: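 KF3CT skin co-culture (keratinocytes/foreskin fibroblasts), 24 h post-dose; MCP-1 by ELISA; gain/loss of signal fit bidirectionally vs DMSO baseline.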

Read-out in test [5]: Matrix Metallopeptidase 9 (MMP9), MMP9 (gene 4318)
Briefly: BSK_KF3CT_MMP9: BioMAP Diversity Plus: KF3CT Assay for Matrix Metallopeptidase 9 (MMP9) Biomarker Activity (AID 2283074).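 For AC50: MMP9 protein level quantified by ELISA in the co-culture.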 The note with it: primary human keratinocytes with fibroblasts; actives raise or lower the signal. The method in brief:
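Values come from bidirectional fitting relative to DMSO of MMP-9 levels, which were measured by ELISA. Measurements were taken 24 h after chemical dosing of a keratinocyte and foreskin fibroblast co-culture.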

Read-out in test [6]: urokinase plasminogen activator (uPA), PLAU (gene 5328)
Briefly: BSK_KF3CT_uPA: BioMAP Diversity Plus: KF3CT Assay for urokinase plasminogen activator (uPA) Biomarker Activity (AID 2283075). The note with it: primary human keratinocytes with fibroblasts; actives raise or lower the signal. The method in brief:
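Values derive from bidirectional fitting against DMSO controls. Keratinocyte/foreskin fibroblast co-cultures received chemical; 24 h later uPA was detected by ELISA, with SRB total-protein staining in parallel wells for overt cytotoxicity.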

Read-out in another test: CD40, CD40 (gene 958)
Nature of the test: BSK_LPS_CD40: BioMAP Diversity Plus: LPS Assay for CD40 Biomarker Activity (AID 2283076). Particulars: primary human HUVEC with PBMC; actives raise or lower the signal. The method in brief: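 ELISA readout of CD40 in HUVEC/PBMC co-culture (BSK_LPS system), 24 h post-dosing; bidirectional curve fit, DMSO baseline; parallel SRB total-protein staining for cytotoxicity.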

Read-out in test [7]: E-selectin (Homo sapiens) (UniProt P16581)
Briefly: BSK_LPS_Eselectin: BioMAP Diversity Plus: LPS Assay for Eselectin Biomarker Activity (AID 2283077). The note with it: primary human HUVEC with PBMC; actives raise or lower the signal. The method in brief: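 ELISA readout of E-selectin, 24 h post-dose, HUVEC + PBMC co-culture (LPS system). Gain or loss of signal vs DMSO baseline, bidirectional fit.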

Read-out in test [8]: Interleukin-8 (IL8), CXCL8 (gene 3576)
Nature of the test: BSK_LPS_IL8: BioMAP Diversity Plus: LPS Assay for Interleukin-8 (IL8) Biomarker Activity (AID 2283078). The note with it: primary human HUVEC with PBMC; actives raise or lower the signal. In a few lines: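 HUVEC + PBMC co-culture, LPS-activated; test chemicals dosed, IL-8 read by ELISA at 24 h. Bidirectional curve fit vs DMSO baseline (gain or loss of signal).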

Test [9] is described as follows: BSK_LPS_SRB: Viability Assessment in the BioMAP Diversity Plus: LPS Assay (AID 2283079).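 Note: total protein by sulforhodamine B absorbance as a cytotoxicity measure; measured one day after compound addition; fitted in both directions against DMSO so loss or gain of signal counts.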 Particulars: primary human HUVEC with PBMC. In a few lines: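 HUVEC + PBMC co-culture, LPS-stimulated; compound 24 h. 10% TCA fix, 0.1% SRB stain, A560. Bidirectional fit vs DMSO.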
Read-out in test [10]: Interleukin-1 alpha (IL1a), IL1A (gene 3552)
Briefly: BSK_LPS_IL1a: BioMAP Diversity Plus: LPS Assay for Interleukin-1 alpha (IL1a) Biomarker Activity (AID 2283080). The note with it: primary human HUVEC with PBMC; actives raise or lower the signal. The method in brief:
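HUVEC/PBMC co-culture, LPS system; 24 h after dosing; IL-1a by ELISA; gain or loss of signal fitted bidirectionally vs DMSO baseline.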

Read-out in test [11]: Monocyte Chemoattractant Protein-1 (MCP1), CCL2 (gene 6347)
Nature of the test: BSK_LPS_MCP1: BioMAP Diversity Plus: LPS Assay for Monocyte Chemoattractant Protein-1 (MCP1) Biomarker Activity (AID 2283081).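 For AC50: secreted MCP-1 protein quantified by ELISA in culture supernatant.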 The note with it: primary human HUVEC with PBMC; actives raise or lower the signal. The method in brief: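 ELISA read-out of MCP-1 after 24 h chemical dosing of a human umbilical vein endothelial cell/peripheral blood mononuclear cell co-culture stimulated with LPS. Gain or loss of signal fitted relative to DMSO controls.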

Test [12] can be described thus: BSK_LPS_PGE2: BioMAP Diversity Plus: LPS Assay for Prostaglandin E2 (PGE2) Biomarker Activity (AID 2283082).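 For AC50: secreted prostaglandin E2 measured by ELISA in LPS-stimulated co-culture.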 The note with it: primary human HUVEC with PBMC; actives raise or lower the signal. In a few lines:
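ELISA read-out of PGE2 from human umbilical vein endothelial cells co-cultured with peripheral blood mononuclear cells under LPS, 24 h post-dose. Gain or loss of signal scored relative to DMSO baseline.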

Read-out in test [13]: Macrophage colony-stimulating factor (MCSF), CSF1 (gene 1435)
Nature of the test: BSK_LPS_MCSF: BioMAP Diversity Plus: LPS Assay for Macrophage colony-stimulating factor (MCSF) Biomarker Activity (AID 2283083). The note with it: primary human HUVEC with PBMC; actives raise or lower the signal. In a few lines: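 HUVEC + PBMC co-culture (human primary), 24 h post-dose; M-CSF by ELISA; gain/loss of signal fitted bidirectionally vs DMSO baseline.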

Read-out in test [14]: Tissue Factor, F3 (gene 2152)
Briefly: BSK_LPS_TissueFactor: BioMAP Diversity Plus: LPS Assay for Tissue Factor Biomarker Activity (AID 2283084). The note with it: primary human HUVEC with PBMC; actives raise or lower the signal. The method in brief: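 HUVEC/PBMC co-culture, LPS-activated; CD142 ELISA read 24 h post-dose; bidirectional curve fit vs DMSO negative control.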

Read-out in test [15]: Tumor necrosis factor (Homo sapiens) (UniProt P01375)
Nature of the test: BSK_LPS_TNFa: BioMAP Diversity Plus: LPS Assay for Tumour Necrosis Factor alpha (TNFa) Biomarker Activity (AID 2283085).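 For AC50: TNFa protein level quantified by ELISA in the co-culture.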 Particulars: primary human HUVEC with PBMC; actives raise or lower the signal. In a few lines: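 HUVEC/PBMC co-culture, LPS-stimulated; 24 h post-dose; TNFa by ELISA; gain or loss of signal fitted bidirectionally vs DMSO baseline.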

Read-out in test [16]: Vascular cell adhesion molecule 1 (VCAM1), VCAM1 (gene 7412)
Nature of the test: BSK_LPS_VCAM1: BioMAP Diversity Plus: LPS Assay for Vascular cell adhesion molecule 1 (VCAM1) Biomarker Activity (AID 2283086). Particulars: primary human HUVEC with PBMC; actives raise or lower the signal. The method in brief:
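ELISA read-out of VCAM-1 at 24 h post-dosing in an LPS-driven HUVEC/PBMC primary human co-culture; gain or loss of signal fitted bidirectionally against DMSO baseline. Cytotoxicity tracked in parallel cultures by SRB total-protein staining.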

Read-out in another test: CD38, CD38 (gene 952)
Briefly: BSK_SAg_CD38: BioMAP Diversity Plus: SAg Assay for CD38 Biomarker Activity (AID 2283087). Particulars: primary human HUVEC with PBMC; actives raise or lower the signal. The method in brief:
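Measures CD38 on a human endothelial/PBMC co-culture driven by SEB and TSST-1, 24 h after compound exposure, using ELISA with fluorescence detection; DMSO defines baseline for bidirectional curve fitting.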

Read-out in the next test: CD69, CD69 (gene 969)
Briefly: BSK_SAg_CD69: BioMAP Diversity Plus: SAg Assay for CD69 Biomarker Activity (AID 2283089).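 For AC50: cell surface CD69 protein quantified by ELISA with fluorescence detection.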 The note with it: primary human HUVEC with PBMC; actives raise or lower the signal. In a few lines:
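HUVEC co-cultured with PBMC were dosed with chemical, and CD69 was measured by ELISA with fluorescence read-out 24 h later. Bidirectional curve fitting used DMSO as negative control and activity baseline.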

Calls of active or inactive are those of the source. Rule for the calls: active = hit-call score of the fitted dose curve at least 0.9, where 1 is the maximum; inactive = score below 0.9.

Sequence of E-selectin (Homo sapiens) (P16581 whole entry, looked up): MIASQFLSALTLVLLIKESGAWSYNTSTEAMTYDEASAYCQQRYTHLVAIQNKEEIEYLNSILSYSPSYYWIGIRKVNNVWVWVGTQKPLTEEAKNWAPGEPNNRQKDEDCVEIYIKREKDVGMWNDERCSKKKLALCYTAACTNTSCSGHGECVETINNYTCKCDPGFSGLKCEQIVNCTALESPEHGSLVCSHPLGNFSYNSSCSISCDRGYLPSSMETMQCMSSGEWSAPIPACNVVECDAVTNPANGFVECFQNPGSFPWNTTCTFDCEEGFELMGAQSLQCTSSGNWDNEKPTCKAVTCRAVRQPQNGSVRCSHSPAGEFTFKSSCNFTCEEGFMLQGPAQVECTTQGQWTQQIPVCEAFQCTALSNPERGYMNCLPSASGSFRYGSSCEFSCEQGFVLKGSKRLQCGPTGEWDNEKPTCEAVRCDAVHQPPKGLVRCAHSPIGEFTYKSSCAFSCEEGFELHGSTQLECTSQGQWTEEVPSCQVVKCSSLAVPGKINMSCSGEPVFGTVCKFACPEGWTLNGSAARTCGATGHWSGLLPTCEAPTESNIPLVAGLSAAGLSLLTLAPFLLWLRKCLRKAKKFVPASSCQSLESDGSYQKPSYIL
Sequence of Tumor necrosis factor (Homo sapiens) (P01375 whole entry, looked up): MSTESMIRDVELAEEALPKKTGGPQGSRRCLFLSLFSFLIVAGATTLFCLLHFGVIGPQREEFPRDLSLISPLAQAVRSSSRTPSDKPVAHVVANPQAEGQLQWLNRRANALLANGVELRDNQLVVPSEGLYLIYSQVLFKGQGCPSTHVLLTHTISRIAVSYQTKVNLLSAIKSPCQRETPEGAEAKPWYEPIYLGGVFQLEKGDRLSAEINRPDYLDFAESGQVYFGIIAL

Take `CNC(=O)ON=C(C)SC`: the result in test [1], in test [2], in test [3], in test [4], in [5] and in [6] was inactive. Further, the outcome with CD40, CD40 (gene 958) was “inactive”; in test [7] it was “inactive”; in test [8], “inactive”; in test [9], “inactive”; in test [10] it was “inactive”; in test [11], “inactive”. Further, the outcome is “inactive” in [13]; “inactive” in test [14]; “inactive” in test [15]; “inactive” in test [16]; “inactive” with CD38, CD38 (gene 952); “inactive” with CD69, CD69 (gene 969). In test [12], the AC50 was 0.564 µM (active).
In the case of `CCCCOC(=O)c1ccccc1C(=O)O`, the outcome in test [1], in test [2], in [3], in test [4], in test [5] and in test [6] was inactive. Further, the outcome in the test with CD40, CD40 (gene 958) was “inactive”; in [7] it was “inactive”; in test [8] it was “inactive”; in [9] it was “inactive”; in test [10] it was “inactive”; in [11] it was “inactive”. The outcome was “inactive” in [12]; “inactive” in test [13]; “inactive” in test [14]; “inactive” in test [15]; “inactive” in [16]; “inactive” with CD38, CD38 (gene 952). Besides, in the test with CD69, CD69 (gene 969), the outcome was inactive.
For the molecule `CC(C)=CC1C(C(=O)OCN2C(=O)C3=C(CCCC3)C2=O)C1(C)C` (configuration not stated), the outcome in test [1], in test [2], in test [3], in test [4], in test [6] and in test [9] was inactive. Moreover, the result in [10] and in [14] was inactive. The AC50 was 3.97 µM (active) in test [5]; 11.4 µM (active) with CD40, CD40 (gene 958); 35.1 µM (active) in test [7]; 26.9 µM (active) in test [8]; 9.93 µM (active) in [11]; 4.14 µM (active) in [12]. Further, the AC50 in test [13] is 34.3 µM (active); in test [15], 31.7 µM (active); in test [16] it was 28.5 µM (active); with CD38, CD38 (gene 952) it was 32.2 µM (active); with CD69, CD69 (gene 969) it was 20 µM (active).
